HTR5A inv ctr: HTR5A inverse agonism, opioid heterodimer counter-screen; P47898; HTR5A cell line, luminescence; inhibition, % at 9.3 µM; 0.083% of 340,000 active; AID 504634; in the data active = inhibition mostly above about 23%, no sharp cut-off; inactive = mostly below about 18%;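 note: 0% = cells with DMSO and 100% = no-cell wells with DMSO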
MsrA act: activates bovine MsrA enzyme; 0.3% of 360,000 active; activation, % at 10.6 µM; purified bovine MsrA, absorbance read-out; in the data active = activation above about 7.5%;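 note: 0% = vehicle and 100% = reference activator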
HTR5A ag: HTR5A agonism, opioid heterodimer counter-screen; P47898; HTR5A agonist assay, luminescence, cell-based; activation, % at 9.3 µM; 0.61% of 340,000 active; AID 504692; in the data active = activation mostly above about 9.5%, no sharp cut-off; inactive = mostly below about 7.6%;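 note: 0% = cells with vehicle only and 100% = reference agonist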
MOR-DOR inv ag: inverse agonist of human OPRM1-OPRD1 heterodimerization; inhibition, % at 9.3 µM; cell-based MOR-DOR heterodimer luminescence, inverse agonism; 0.21% of 340,000 active; P35372+P41143; AID 504357; in the data active = inhibition above about 22%, passing the limit was not always enough;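 note: 0% = cells with DMSO and 100% = wells without cells with DMSO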
Target sequence (P35372 whole entry, looked up): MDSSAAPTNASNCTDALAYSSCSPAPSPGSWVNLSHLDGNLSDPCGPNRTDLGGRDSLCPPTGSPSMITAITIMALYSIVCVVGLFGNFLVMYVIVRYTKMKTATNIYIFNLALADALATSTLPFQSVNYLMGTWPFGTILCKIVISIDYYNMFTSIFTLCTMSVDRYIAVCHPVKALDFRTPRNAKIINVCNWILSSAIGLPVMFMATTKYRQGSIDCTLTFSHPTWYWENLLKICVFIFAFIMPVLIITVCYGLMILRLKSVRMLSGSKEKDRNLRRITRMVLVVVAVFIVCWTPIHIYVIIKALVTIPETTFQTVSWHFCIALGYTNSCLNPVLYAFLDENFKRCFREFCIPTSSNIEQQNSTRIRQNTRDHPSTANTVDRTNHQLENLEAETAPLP
Target sequence (P41143 whole entry, looked up): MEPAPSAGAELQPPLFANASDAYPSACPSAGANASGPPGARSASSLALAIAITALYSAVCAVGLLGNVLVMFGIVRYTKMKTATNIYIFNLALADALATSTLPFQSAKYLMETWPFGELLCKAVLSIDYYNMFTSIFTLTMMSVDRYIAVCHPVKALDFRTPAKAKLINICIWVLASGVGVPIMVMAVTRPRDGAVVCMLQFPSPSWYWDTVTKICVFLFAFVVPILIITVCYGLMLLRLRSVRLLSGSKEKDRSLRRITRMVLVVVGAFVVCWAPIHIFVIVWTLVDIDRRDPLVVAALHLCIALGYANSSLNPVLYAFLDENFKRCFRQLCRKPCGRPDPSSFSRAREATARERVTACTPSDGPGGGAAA
MOR-DOR ag: agonists of human mu-delta opioid receptor heterodimerization | cells, OPRM1-OPRD1 heterodimerization, luminescence | activation, % at 9.3 µM | 0.3% of 340,000 active; in the data active = activation above about 18%;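 note: 0% = vehicle-treated cells and 100% = reference agonist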
MsrA inh: bovine MsrA inhibition; purified bovine MsrA, absorbance read-out; inhibition, % at 15.5 µM; 0.75% of 360,000 active; AID 651718;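 note: 0% = vehicle wells with enzyme and 100% = reference inhibitor wells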
MsrA inh confirm: bovine MsrA inhibition, confirmed; shares compounds with MsrA inh; purified bovine MsrA, absorbance read-out; inhibition, % at 15.5 µM; 41% of 2,300 active;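 note: coupled to thioredoxin reductase with NADPH and selenocystamine and DMSO as substrate; 0% = vehicle only and 100% = full effect of reference inhibitor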
* marks the source's active call; other numbers are inactive results; . = no result shown. Compounds with a hit are over-represented: about 1.9% of the library has one in this group of screens. Cut-off read from the data, not from the text of the source, unless noted: active = inhibition above about 4.5%; inactive = the rest.

SMILES	HTR5A inv ctr	MsrA act	HTR5A ag	MOR-DOR inv ag	MOR-DOR ag	MsrA inh	MsrA inh confirm
COc1ccc(Cc2c(-c3ccc(F)cc3)nc3ccc(C)cn23)c(C)c1	.	.	.	.	.	1	.
CCCCn1c(=N)n(CC(O)COc2ccc(C)cc2)c2ccccc21 (stereo not given)	-2	4	1	-25	5	0	.
Cc1c(C#N)c(N=CN(C)C)c(C(=O)c2ccccc2)n1-c1ccc(Br)cc1	-1	-9	-1	10	-2	5.3*	7.3*
CCOc1cc(/C=N/N=C2/NC(=O)C(CC(=O)O)S2)ccc1OS(=O)(=O)c1ccc(C)cc1 (stereo not given)	-2	-2	-1	1	0	5.6*	3
OC(CNCCc1ccccc1)COc1ccc(OCC(O)CNCCc2ccccc2)cc1 (stereo not given)	2	-4	-3	7	-1	1	.
Cc1ccc(S(=O)(=O)N(C)/N=C/c2ccc(N(C)C)cc2)cc1	-2	-2	1	7	-2	6.1*	2
Cc1nc(/N=C\c2ccc(N(C)C)cc2)sc1C	1	-2	-3	7	-1	5.8*	3
COc1ccc(S(=O)(=O)Nc2cc(SCC(=O)O)c(O)c3ccccc23)cc1	-4	5	1	-20	4	7.4*	0
C=CCn1c(O)c(CN2CCCCC2)c(C)c(C#N)c1=O	2	-4	-1	-5	1	2	.
CC(C)(C)c1ccc(S(=O)(=O)N2CCN(C(=O)C(=O)c3cccc(C(F)(F)F)c3)CC2)cc1	.	.	.	.	.	0	.
O=C(O)/C(=C\c1ccc(-c2ccc(F)cc2)o1)c1ccccc1	30	-10	4	-9	2	4.7*	3
Cc1cc2nc(N3C(=O)CNC3=S)sc2cc1C	8	-6	2	13	-3	7.7*	4.9*
Cc1cc(C(=O)N/N=C/C=C/c2ccc([N+](=O)[O-])cc2)n[nH]1	3	-12	1	-24	4	7.6*	7.9*
CCN1CCc2c(C#N)c(N3CCCCC3)nc(N3CCOCC3)c2C1	5	-6	-1	14	-3	4.8*	2
CN(C)c1ccc(C(=O)Nc2nnc(C3=COCCO3)o2)cc1	-3	-10	1	12	-3	5.1*	4
Cc1cc(C)nc(N/N=C/c2sccc2C)n1	3	-7	-1	7	-1	5.3*	4
O=C1CC(c2ccc(O)cc2)Oc2cc(O)cc(O)c21 (stereo not given)	3	-2	-1	5	-1	1	.
O=C(COc1ccccc1[N+](=O)[O-])Nc1cccc(Cl)c1N1CCOCC1	16	-3	-6	11	-2	5.9*	2
O=[N+]([O-])c1ccc(Nc2ccccc2)c2nonc12	21	4	-5	24	-4	5.8*	4
C[C@H](c1ccccc1)N1C[C@@H](COCc2ccccc2)Oc2cccc(Oc3ccc(C(C)(C)C)cc3)c2S1(=O)=O	.	.	.	.	.	0	.
CN1OC[C@@H]2CN(Cc3ccc4c(c3)OCO4)[C@H](c3ccc(-n4ccnc4)cc3)C[C@@H]21	.	.	.	.	.	-1	.
Cc1cccc(-c2ccc([N+](=O)[O-])cc2CN2CCN(c3ncc(Cc4ccccc4)cn3)CC2)c1	.	.	.	.	.	1	.
CN(C)c1ccc(/C=N/NC(=O)c2nonc2N)cc1[N+](=O)[O-]	-2	-5	1	16	-3	4.9*	4
O=C(O)c1ccc(NS(=O)(=O)c2ccc3c(c2)C(=O)c2ccccc2C3=O)cc1	.	-8	.	.	.	24*	15*
COc1cccc(CC(=O)N2CCN(C(=O)C(=O)c3ccc(OC)c(OC)c3)CC2)c1	.	.	.	.	.	2	.
SMILES	HTR5A inv ctr	MsrA act	HTR5A ag	MOR-DOR inv ag	MOR-DOR ag	MsrA inh	MsrA inh confirm
Cc1ccc(C(=O)O/N=C2\CCCc3ccccc32)cc1	-23	-5	9	-17	4	1	.
Cc1[nH]c2ccccc2c1/C=N/NC(=O)c1cccc(F)c1	-15	-8	4	21	-4	4.8*	4
O=C(CCN1C(=O)/C(=C/c2ccccc2)SC1=S)NCCCN1CCOCC1	-23	0	8	-14	2	2	.
O=c1c2cc(-c3ccccc3)sc2nc2n1N=C(c1ccccc1)CS2	17	-2	-1	5	-1	-1	.
O=C(Nc1cccnc1)c1ccc(Cl)c(S(=O)(=O)N2CCOCC2)c1	0	-3	0	4	-1	0	.
COc1ccc(/C=[N+](\[O-])C2N(c3ccccc3)C(=S)SC2(C)C)cc1OC (stereo not given)	-20	-5	-4	14	-3	5.0*	3
CN(C)c1ccc(-c2ccnc3c2CC(C)(C(=O)NCC2CC2)O3)cc1 (stereo not given)	.	-2	.	.	.	0	.
Cc1ccc(-c2nc3ncccc3o2)cc1N	1	-4	5	-6	1	1	.
COc1cccc(C2=N/C(=C\N(C)C)C(=O)O2)c1	-31	-8	-2	11	-3	11*	7.0*
C=CCn1c(CCn2c3ccccc3c3ccccc32)n[nH]c1=S	24	-7	2	9	-2	2	.
NC1=NC(=O)/C(=C/c2cn(CCC(=O)O)nc2-c2ccc(F)cc2)S1	-4	-6	1	0	0	5.0*	3
Cc1ccc2nc(CN(C)C(=O)[C@H](CCc3ccccc3)NC(=O)[C@H]3O[C@@H](n4cnc5c(N)ncnc54)[C@H](O)[C@@H]3O)[nH]c2c1	.	.	.	.	.	0	.
COc1ccc(/C=N/N2C(=N)SCC2=O)cc1	-10	-3	4	6	-1	6.3*	4
Cn1cnc2c(N/N=C/c3cccs3)ncnc21	.	-5	.	.	.	5.2*	6.9*
CC(C)NC(=O)Nc1ccc2c(c1)C(=O)N([C@@H](C)CO)C[C@@H](C)[C@H](CN(C)Cc1ccccc1)OCCCC[C@H](C)O2	.	7	.	.	.	0	.
Cc1cn([C@H]2C[C@H](O)[C@@H](CNCc3cccn3-c3nccs3)O2)c(=O)[nH]c1=O	.	1	.	.	.	3	.
CN(C)c1cccc(NC2=CC(=[N+]3CCOCC3)CC(C)(C)C2)c1	-5	-6	-2	12	-2	4.8*	5.2*
CC(Nc1cc(N2CCOCC2)ccc1[N+](=O)[O-])c1ccccc1 (stereo not given)	-5	-1	-1	-11	2	30*	21*
Cc1ccc2nc(-c3ccc(F)cc3)c(Cc3ccsc3)n2c1	.	.	.	.	.	1	.
FC(F)(F)c1ccc(N=Cc2sc(N3CCOCC3)nc2-c2ccccc2)cc1	5	-2	-2	-11	2	18*	17*
CCOC(=O)C(=O)NNc1ccc(Cl)cc1	16	-1	-7	19	-3	-1	.
CCCCOc1ccc(-c2csc(N)n2)cc1[N+](=O)[O-]	8	-5	0	-11	2	9.4*	4
O=C(CSC1CCc2ccccc21)NNC(=O)Nc1ccc(Cl)cc1 (stereo not given)	.	.	.	.	.	0	.
O=C1NC(=O)C2(N1)C(=O)c1cccc3cccc2c13 (stereo not given)	.	-3	.	.	.	0	.
CCOC(=O)Cc1csc(NC(=O)/C=C/c2ccc(Br)o2)n1	-14	-9	5	6	-1	5.5*	4
